APE1 inh = APE1 (human) endonuclease inhibition; P27695; recombinant APE1, TAMRA/BHQ-2 abasic DNA cleavage fluorescence; Potency, µM (top dose mostly 65.8 µM), without a hit: at the top dose activity change, negative = inhibition, hits mostly inhibitors; 350,000 tested, 0.35% active;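 note: plate controls were vehicle for no effect and reference inhibitor for full effect; nearly all actives have a fitted effect of over 55% in size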
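Quantitative HTS: incision of a TAMRA/BHQ-2 double-stranded substrate bearing a tetrahydrofuran abasic site by 0.75 nM APE1 raises fluorescence. Substrate 50 nM final, added after 15 min compound preincubation at room temperature; progress as third-minus-first kinetic read difference.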
FEN1 inhibitor = inhibitors of human flap endonuclease 1; P39748; Recombinant FEN1 flap cleavage, fluorescence, 15 min; Potency, µM (doses to about 114 µM), inactives show top-dose activity change, negative = inhibition, usual class: inhibitors; 390,000 tested, 0.35% active; AID 588795; note: nearly all actives have a fitted effect of over 65% in size
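Enzyme 10 nM, 15 min RT preincubation with compound; start with substrate 50 nM final; reads at 0 and 15 min; qHTS titration, four-parameter Hill fit.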
RECQ1 helicase = RECQ1 (human) helicase inhibition; 240,000 tested, 0.54% active; P46063; Potency, µM (doses to about 57.3 µM), for the others: top-dose activity, negative = inhibition, hits mostly inhibitors; RECQ1 DNA unwinding, red fluorescence kinetic read;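 note: plate controls were vehicle for no effect and no enzyme for full effect; nearly all actives have a fitted effect of over 30% in size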
Target sequence (P46063 whole entry, looked up): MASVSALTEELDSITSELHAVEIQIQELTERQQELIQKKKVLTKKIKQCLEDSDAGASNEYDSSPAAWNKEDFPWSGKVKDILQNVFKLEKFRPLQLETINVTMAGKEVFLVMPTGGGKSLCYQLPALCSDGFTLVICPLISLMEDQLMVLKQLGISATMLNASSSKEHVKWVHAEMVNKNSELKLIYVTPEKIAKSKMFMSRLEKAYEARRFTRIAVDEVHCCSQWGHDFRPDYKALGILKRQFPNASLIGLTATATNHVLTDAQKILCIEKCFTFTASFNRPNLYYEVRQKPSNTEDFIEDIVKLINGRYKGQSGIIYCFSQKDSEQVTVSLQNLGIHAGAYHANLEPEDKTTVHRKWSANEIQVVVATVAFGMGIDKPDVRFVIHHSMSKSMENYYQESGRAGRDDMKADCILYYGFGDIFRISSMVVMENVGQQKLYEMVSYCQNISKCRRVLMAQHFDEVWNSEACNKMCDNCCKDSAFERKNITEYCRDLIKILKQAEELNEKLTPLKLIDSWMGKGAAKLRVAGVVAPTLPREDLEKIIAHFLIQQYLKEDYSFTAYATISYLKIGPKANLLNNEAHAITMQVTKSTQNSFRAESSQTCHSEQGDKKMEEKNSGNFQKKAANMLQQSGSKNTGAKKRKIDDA
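50 nM RECQ1T1 preincubated 15 min with compound in Tris pH 8.0 buffer with MgCl2, DTT, Tween-20 and 2.5 ug/ml poly(dI-dC); started with 200 nM TAMRA/BHQ-2 forked duplex and 2 mM ATP. Unwinding read as fluorescence (525/598 nm), two reads 2 h apart.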
BLM inh = blocks DNA unwinding by human BLM helicase; Potency, µM (top dose mostly 56.1 µM), for the others: top-dose activity change, negative = inhibition, most hits filed as inhibitors; 350,000 tested, 0.2% active; recombinant BLM DNA unwinding, fluorescence dequenching; P54132;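 note: plate controls were vehicle for no effect and no enzyme for full effect; nearly all actives have a fitted effect of over 35% in size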
WRN helicase inh = blocks human WRN helicase. Q14191. WRN helicase unwinding, fluorescent forked duplex, kinetic. Potency, µM (highest dose often 114 µM), inactives show at the highest dose activity change, negative = inhibition, most hits filed as inhibitors. 360,000 tested, 0.46% active; note: nearly all actives have a fitted effect of over 55% in size
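Kinetic red-fluorescence monitoring (525/598 nm) tracks WRN helicase activity after 100 nM fluorophore-quencher forked duplex and 2 mM ATP are added to 20 nM enzyme pretreated 15 min at room temperature with compound.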
* hit, by the source's call; i = inactive; ? = inconclusive; . = no result given; ! = not active in a repeat; [ ] = dose if it differs, or a comment. Shown are actives, neighbours in structure and some others; about 0.87% of the full set was active somewhere. Calls come from the whole dose curve; as a rule, active = well fitted curve in the direction sought with a large enough effect; inconclusive = small, poorly fitted or top-dose-only effect, or another doubt; inactive = no such curve, though single readings can be large; an effect the other way counts as inactive or inconclusive. Unless noted, % is set by controls: 0 for no effect and ±100 for the full control effect; potency is the fitted concentration of half-maximal effect.

SMILES | APE1 inh | FEN1 inhibitor | RECQ1 helicase | BLM inh | WRN helicase inh
[Cl][In]([Cl])[Cl] | 0% | ? | -6% | -3% | .
CCCCC/C=C\C/C=C\C/C=C\C/C=C\CCCC(=O)NCCO | 1% | . | -3% | ? | .
Cc1cc(N2CCCC2)ccc1C=C(C#N)C#N | -5% | -1% | -7% | -7% | ?
ClCC(Cl)Cl | 0% | . | -4% | . | .
O=C1NC(=O)C(=Cc2ccc(-c3ccc(F)cc3O)o2)C(=O)N1 | 31% | 18µM* | . | -1% | -6%[11.6 µM]
Cc1ccc(-c2cc(-c3ccc(C)cc3)[n+](-c3ccc(C(=O)O)cc3)c(-c3ccc(C)cc3)c2)cc1 | 58% | 6% | . | . | 4%
CCCCC(=O)Cl | 1% | . | -7% | . | .
CC(=O)OCc1ccc2c(c1)OCO2 | 14% | . | 13% | . | .
Cc1nc2c(=O)n(C)c(=O)nc-2n(C)n1 | -1% | 15% | i | 0.79µM* | -13%[11.6 µM]
O=S(=O)(Nc1c(O)ccc2ccccc12)c1ccc(F)cc1 | . | ? | . | . | 50µM*
CC[C@H](C)[C@H](NC(=O)[C@H](CO)NC(=O)[C@H](CC(N)=O)NC(=O)[C@H](CC(C)C)NC(=O)[C@H](Cc1ccc(O)cc1)NC(=O)[C@H](CCCCN)NC(=O)[C@H](CCCCN)NC(=O)[C@@H](NC(=O)[C@H](C)NC(=O)[C@H](CCSC)NC(=O)[C@H](CCC(N)=O)NC(=O)[C@H](CCCCN)NC(=O)[C@H](CCCNC(=N)N)NC(=O)[C@H](CC(C)C)NC(=O)[C@H](CCCNC(=N)N)NC(=O)[C@@H](NC(=O)[C@H](Cc1ccc(O)cc1)NC(=O)[C@H](CC(N)=O)NC(=O)[C@H](CC(=O)O)NC(=O)[C@@H](NC(=O)[C@H](Cc1ccccc1)NC(=O)[C@@H](NC(=O)[C@H](C)NC(=O)[C@H](CC(=O)O)NC(=O)[C@H](CO)NC(=O)[C@@H](N)Cc1cnc[nH]1)C(C)C)[C@@H](C)O)[C@@H](C)O)C(C)C)C(=O)N[C@@H](CC(C)C)C(=O)N[C@@H](CC(N)=O)C(N)=O | 14% | . | -1% | 8% | .
CCC(C)/C=C(C)/C=C/C1=CC2=C(Cl)C(=O)C(C)(OC(C)=O)C(=O)C2=CO1 (stereo unspecified) | -4% | 8% | -7% | -5% | 1%
[Hg+][c]1ccccc1 | . | 10µM* | . | 3% | .
NC(N)=NC(=O)c1nc(Cl)c(N)nc1N | 40µM*! | ? | 6% | ? | 1%
CN(C)c1ccc(C=C2C(=O)NC(=S)NC2=O)cc1 | . | ? | . | . | 35µM*
COc1ccc2c3c1O[C@H]1[C@@H](O)C=C[C@H]4[C@@H](C2)NCC[C@@]341 | -3% | . | . | . | .
Cc1ccc(/C=C2\C(=O)NC(=S)N(c3cccc(F)c3)C2=O)o1 | -6% | ? | . | -11% | 50µM*
CC1Oc2cc3c(-c4c(O)cc(O)c5c(O)c6c(cc45)OC(C)C(C)C6=O)c(O)cc(O)c3c(O)c2C(=O)C1C (stereo unspecified) | ? | 14µM* | 25µM* | -24% | 63µM*
O=C1C(=O)c2cccc3cccc1c23 | 19% | 8% | -6% | -11% | 6%
CC/C(CC(c1ccccc1)c1c(O)c2ccccc2oc1=O)=N\NC(N)=S (stereo unspecified) | 25µM* | -4% | -4% | -6% | -22%
O=C(Cl)C(Cl)(Cl)Cl | -5% | . | 6% | . | .
COc1ccccc1N1C(=O)NC(=O)/C(=C/c2ccc3c(c2)Cc2ccccc2-3)C1=O | -3% | 79µM* | -9% | 0% | -20%[11.6 µM]
NCC1OC(O[C@@H]2[C@H](O)[C@@H](OC3C(O)C(N)CC(N)C3OC3OC(CO)C(O)C(O)C3N)O[C@@H]2CO)C(N)C(O)C1O (stereo partly specified) | 2% | . | -14% | . | .
CCn1nc(-c2ccccc2)nc2c(=O)n(C)c(=O)nc1-2 | ? | -12% | -25% | 1.4µM* | -18%
[Cd+2].[Cl-].[Cl-] | 0.79µM* | . | 35µM* | . | .
SMILES | APE1 inh | FEN1 inhibitor | RECQ1 helicase | BLM inh | WRN helicase inh
Oc1c(Cl)cccc1Cl | 4% | . | 10% | . | .
CC[C@H](C)/C=C(C)/C=C/C1=CC2=C(Cl)C(=O)[C@@](C)(OC(C)=O)C(=O)C2=CO1 | . | ? | . | . | 45µM*
O=C1NC(=O)N(c2ccccc2)C(=O)/C1=C/c1ccc2c(c1)Cc1ccccc1-2 | -2% | . | -2% | 4% | .
C=C(C)[C@H]1CC[C@]2(C(=O)O)CC[C@]3(C)[C@@H](CC[C@H]4[C@@]5(C)CC[C@@H](O)C(C)(C)[C@@H]5CC[C@@]43C)[C@H]12 | 18%[21 µM] | . | -9%[25.9 µM] | 0%[21.4 µM] | .
c1ccc2nc3ccccc3cc2c1 | -3% | ? | i | -9% | .
COc1cc2c(cc1O)C[C@H]1c3c(cc(OC)c(O)c3-2)CCN1C | ? | . | 25µM* | -23% | .
CCCCC(CC)COC(=O)c1ccc(C(=O)OCC(CC)CCCC)c(C(=O)OCC(CC)CCCC)c1 (stereo unspecified) | 5% | . | -3% | . | .
Cc1ccc(C=C2C(Cl)=C(Cl)C(Cl)=C2Cl)cc1 | 16µM* | ? | 10µM* | -25% | 45µM*
CN1CCN(c2ccc(/C=C3\C(=O)NC(=S)N(c4cccc(Br)c4)C3=O)o2)CC1 | 3% | ? | 14µM* | -13% | ?
CCCCCOC(=O)c1ccccc1C(=O)OCCCCC | 3% | . | -8% | . | .
CN1/C(=C\C=C\C2=[N+](C)c3ccc4ccccc4c3C2(C)C)C(C)(C)c2ccccc21 | 28µM* | . | 28µM* | 32µM* | .
CC1CCN(C(CC(=O)c2ccccc2)C(=O)c2ccccc2)CC1 (stereo unspecified) | . | -20% | . | . | 7.9µM*
CCOc1ccc(N2C(=O)/C(=C/c3ccc(C)o3)C(=O)NC2=S)cc1 | -19% | 22µM* | . | -16% | 45µM*
OCCBr | 2% | . | -1% | . | .
CC(C)CN(CC(C)C)c1ccc(C=C2C(=O)NC(=S)NC2=O)cc1[N+](=O)[O-] | 9% | -5% | -25% | -16% | 56µM*
O=C1NC(=O)C(=Cc2ccc(Sc3ccccc3)o2)C(=O)N1 | 22% | ? | -1% | -3% | 11µM*
CN1C(=O)C(=Cc2ccc(Sc3ccccc3)o2)C(=O)N(C)C1=O | -6% | -3% | -1% | 1% | ?
Cc1cc(/C=C2\C(=O)NC(=O)N(Cc3ccco3)C2=O)c(C)n1-c1ccc(O)cc1 | 0% | ? | 23% | 25µM* | ?
CCOc1cc(C=C2C(=O)NC(=O)NC2=O)ccc1OS(=O)(=O)c1ccccc1 | -5% | -11% | i | -4% | 45µM*
CC(=O)Oc1c2c(c(CC=C(C)C)c3c1C(=O)C1=CC4CC5C(C)(C)OC(C/C=C(\C)C(=O)O)(C4=O)[C@]15O3)OC(C)(CCC=C(C)C)C=C2 (stereo partly specified) | -1% | . | ? | 22µM* | .
CN(C)c1ccc(C=C2C(=O)NC(=O)NC2=O)cc1 | . | -20% | . | . | -28%
C[C@H]1COC2=C1C(=O)C(=O)c1c2ccc2c1CCCC2(C)C | -3% | ? | ? | -22% | ?
N#Cc1c(/N=C/c2c(O)n(Cc3ccco3)c(=O)[nH]c2=O)sc2c1CCCC2 | ? | ? | ? | 1% | 56µM*
O=c1c2ccccc2nc(-c2ccccc2F)n1-c1ccccc1 | -10% | -9% | . | -2% | 6%
O=C1NC(=O)C(=Cc2ccc(-c3ccc(Cl)cc3)o2)C(=O)N1 | -12% | 18µM* | . | 0% | -23%
Cc1ccc(N2C(=O)NC(=O)/C(=C\c3cc(C)n(-c4cc(C(=O)O)cc(C(=O)O)c4)c3C)C2=O)cc1 | -20% | 56µM* | . | -3% | ?

Compound activity: PubChem BioAssay, National Center for Advancing Translational Sciences (NCATS)
